IP6K1 inhibitor – IP6K1 kinase inhibition | activity change, % (series mostly up to about 58 µM) | Q92551 | 0.81% of 140,000 active | IP6K1 kinase, ADP-Glo luminescence, 2 h; hits give low values; in the data active = activity change below about -25%
Target sequence (Q92551 whole entry, looked up): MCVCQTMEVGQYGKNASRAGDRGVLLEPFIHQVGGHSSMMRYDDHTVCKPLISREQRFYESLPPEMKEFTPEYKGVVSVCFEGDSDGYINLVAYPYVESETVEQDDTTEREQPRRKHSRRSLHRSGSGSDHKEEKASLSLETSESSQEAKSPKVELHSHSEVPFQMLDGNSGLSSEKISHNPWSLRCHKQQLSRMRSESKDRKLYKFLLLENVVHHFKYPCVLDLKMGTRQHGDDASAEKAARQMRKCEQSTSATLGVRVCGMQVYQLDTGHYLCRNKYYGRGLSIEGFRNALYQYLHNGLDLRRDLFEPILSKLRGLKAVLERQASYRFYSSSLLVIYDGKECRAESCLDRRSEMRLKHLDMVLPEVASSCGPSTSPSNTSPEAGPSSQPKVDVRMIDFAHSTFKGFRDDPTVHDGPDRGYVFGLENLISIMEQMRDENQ
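ADP-Glo luminescence measures ADP made by human IP6K1 during a 2 h RT reaction with ATP/IP6 (mix at 1.3 mM/130 uM); top library doses 57.5 and 19.1 uM final.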
KDM5B inhibitor – blocks human KDM5B histone demethylase activity. Q9UGL1. KDM5B demethylase, FDH-coupled NADH fluorescence (FDH is formaldehyde dehydrogenase). Potency, µM (titrated, usually from 57.7 µM), hits mostly inhibitors. 2.6% of 220,000 active. AID 1347165; also: nearly all actives have a fitted effect of over 70% in size
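KDM5BΔAP (200 nM final) in 50 mM HEPES pH 7.5, 0.01% Tween-20 was preincubated 10 min at RT with compound over a concentration range. Substrate mix (H3K4me3 12.5 µM, α-KG 25 µM, Fe²⁺, ascorbate, NAD⁺, FDH) was added, and NADH fluorescence change over 30 min gave dose-response curves.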
SNCA viab count – reduces viability of HEK-293 SNCA reporter cells; HEK-293-SNCA-luc viability, GF-AFC fluorescence, 24 h; Potency, µM (highest dose often 57.1 µM), most hits filed as cytotoxic; 0.12% of 150,000 active; AID 1671193; also: nearly all actives have a fitted effect of over 30% in size
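HEK-293-SNCA-luc cells (1500/well) plated 24 h, then exposed 24 h to a dilution series; GF-AFC added 30 min at 37C, fluorescence 405/540 nm; normalised to medium-only and DMSO wells, Hill fit.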
SNCA expr inhib – reduces expression of the alpha-synuclein gene; 0.17% of 140,000 active; HEK-293 SNCA-luciferase knock-in, luminescence, 24 h; Potency, µM (titrated, usually from 57.2 µM), usual class: inhibitors; also: nearly all actives have a fitted effect of over 45% in size
IP6K1 conf – confirmation of human IP6K1 inhibitors. recombinant IP6K1 kinase, ADP-Glo luminescence, 2 h. Potency, µM (top dose mostly 49 µM), most hits filed as inhibitors. shares compounds with IP6K1 inhibitor. 13% of 1,200 active. AID 1645852; also: nearly all actives have a fitted effect of over 65% in size
Numbers stand for hits; . = inactive; ? = inconclusive; / = no result shown; ! = repeats disagree; [ ] = dose if it differs, or a comment. Shown are actives, neighbours in structure and some others; about 3% of the full set was active somewhere. Unless noted, calls follow the shape of the dose curve; as a rule, active = well fitted curve in the direction sought with a large enough effect; inconclusive = small, poorly fitted or top-dose-only effect, or another doubt; inactive = no such curve, though single readings can be large; an effect the other way counts as inactive or inconclusive.

SMILES | IP6K1 inhibitor | KDM5B inhibitor | SNCA viab count | SNCA expr inhib | IP6K1 conf
CCOc1ccc(CN2CC(Oc3ccccc3C(=O)NCc3ccccc3)C2)cc1 | . | / | . | . | /
Oc1cccc(-c2c3nc(c(-c4cccc(O)c4)c4ccc([nH]4)c(-c4cccc(O)c4)c4nc(c(-c5cccc(O)c5)c5ccc2[nH]5)CC4)C=C3)c1 | -53 | / | . | . | ?
O=C(Nc1cccc(C(F)(F)F)c1)c1cc2nc(-c3ccco3)cc(C(F)(F)Cl)n2n1 | . | ? | . | ? | /
COCCN(C)C(=O)c1ccc2c(c1)C1(CCN(CC3CC3)C1)CN2Cc1ccccc1 (stereo unspecified) | . | ? | . | . | /
N#Cc1cccc(NC(=O)c2cc3c(s2)-c2ccc(Cl)cc2SC3)c1 | -50 | ? | . | . | .
O=C(Cn1c(=O)oc2cc(Cl)ccc21)Nc1cccc(C(F)(F)F)c1 | -28.4 | . | . | ? | .
CCc1nc2nc(C)c(NS(=O)(=O)c3ccc(F)c(C)c3)c(=O)n2[nH]1 | -27.9 | . | . | . | .
CCOC(=O)[C@@H]1CN(C(=O)C(C)C)[C@H]2c3ccc(OC)cc3O[C@@H]12 | . | / | / | / | /
Cc1cc(C)c([S+](=O)([O-])c2nnn3c2nc(N2CCOCC2)c2ccccc23)c(C)c1 | . | ? | . | . | /
COc1ccc(N2CCN(CC(O)COc3ccc(C(C)(C)C)cc3)CC2)cc1 (stereo unspecified) | -29 | ? | . | . | .
COc1ccccc1CN1CCNc2cnc(Nc3ccccc3)cc2C1 | . | ? | . | . | /
COc1cccc(C2c3c(oc4ccc(C)cc4c3=O)C(=O)N2CCCN2CCOCC2)c1OC (stereo unspecified) | -25 | . | . | . | .
COCCCNC(=O)c1nc2nc(-c3ccccc3)c(Cl)cc2n1C | . | . | . | . | /
COc1ccc(-c2cc3nc(N)cc(=O)n3[nH]2)cc1 | -48.2 | ? | . | . | ?
COC(=O)CC1Oc2ccc(Cl)cc2-n2cc(-c3ccccc3)nc21 (stereo unspecified) | . | ? | . | . | /
CN(C)c1ccc(-c2cc(-c3ccc(=O)[nH]c3)c3cncn3c2)cc1 | . | ? | . | . | .
CN(C)CC(=O)N1Cc2ccccc2CC2(CCN(CC3CCNCC3)C2)C1 (stereo unspecified) | -26.8 | . | . | . | ?
O=C([C@@H]1CCCN1c1nccc(Nc2ccccc2Cl)n1)N1CCC(c2ccccc2)CC1 | . | / | .[12.5 µM] | ? | /
O=Cc1ccc(-c2ccc(C(=O)O)cn2)cc1 | -27 | 22µM | . | . | .
CN1CCN(c2ccc3ncc(Nc4ccc5c(c4)OCCO5)n3n2)CC1 | . | . | . | . | /
O=C(Nc1cc(F)ccc1F)c1cc2nc(-c3ccco3)cc(C(F)(F)Cl)n2n1 | -26 | ? | . | . | .
Cc1cc(C)cc(N(CC(=O)Nc2ccc(C)cc2Cl)S(=O)(=O)c2c(C)[nH]c(=O)[nH]c2=O)c1 | -27.4 | . | . | . | .
COc1cccc(NC(=O)CSc2nnc3scc(-c4ccc(Cl)cc4)n23)c1 | -37 | . | . | . | .
Cc1ccc(C(=O)Nc2noc3ccccc23)cc1 | -55.3 | / | . | / | ?
CC(C)CCN(Cc1ccco1)C(=O)Cn1ncc2c([nH]c3ccccc32)c1=O | -28.6 | ? | . | ? | .
SMILES | IP6K1 inhibitor | KDM5B inhibitor | SNCA viab count | SNCA expr inhib | IP6K1 conf
NC(=O)Cc1c[nH]c2ncc(-c3cccc(OC(F)(F)F)c3)cc12 | -27 | ? | . | . | ?
COc1cccc(-c2ccc(C(=O)N3CCC(N[S+](=O)([O-])c4cccs4)CC3)cc2)c1 | . | / | .[12.5 µM] | . | /
COc1cccc(-c2cnc3[nH]cc(CC(N)=O)c3c2)c1 | -44 | 35µM | . | . | ?
CCn1c2c(c(=O)n3ncc(C(=O)Nc4ccc(C(=O)OC)cc4)c13)CN(Cc1ccc(OC)cc1)CC2 | -35 | ? | . | . | .
CC(C)C(=O)NC1CCN(C(=O)c2ccc(-c3cccs3)cc2)CC1 | . | / | .[12.5 µM] | . | /
O=C(Nc1ccc(-c2cccc(F)c2)cc1)C1CCCN1Cc1ccc(CO)o1 (stereo unspecified) | . | . | . | . | /
Cc1oncc1C(=O)Nc1ccc(C(F)(F)F)cc1 | . | / | . | . | .
CCCc1noc(-c2ccn3c(CNC(=O)c4ccccc4Cl)nnc3c2)n1 | . | . | . | . | /
COCC1CN(C2CCC2)CC12CCN(C(=O)c1sc(C)nc1C)CC2 (stereo unspecified) | . | / | . | . | /
Clc1ccc2c(c1)-n1cc(-c3ccccc3)nc1CO2 | -28.4 | . | ? | . | ?
O=C(Nc1ccccc1)c1cc2n(n1)CC(c1ccc(Cl)cc1)OC2 (stereo unspecified) | . | ? | . | . | /

Bioassay records deposited in PubChem by National Center for Advancing Translational Sciences (NCATS).
